# Measurements: PubChem BioAssay (NCI)
# The panel holds about 83,000 compounds, 20% with a hit somewhere; the sample as a whole holds those more often.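 Values shown are percent growth following 48 h exposure of cells in 96-well plates to a single concentration of compound; below 10 was considered active.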 A number with no mark means an inactive call. The source made the active and inactive calls.
# Key:
# Assay in all cases: NCI-60 one-dose screen, 48 h (100 = growth as untreated, 0 = no growth, -100 = all killed)
# Settings in all cases: 10 µM unless noted
# [1] = test system: HT29 colon
# [2] = test system: SNB-75 CNS
# [3] = test system: SNB-19 CNS
# [4] = test system: U251 CNS
# [5] = test system: PC-3 prostate
# [6] = test system: UACC-62 melanoma
# [7] = test system: LOX IMVI melanoma
# [8] = test system: SK-MEL-28 melanoma
# [9] = test system: SK-MEL-2 melanoma
# [10] = test system: EKVX NSCLC
# [11] = test system: SN12C renal
# [12] = test system: UO-31 renal
# [13] = test system: CAKI-1 renal
# [14] = test system: A498 renal
# [15] = test system: CCRF-CEM leukemia
# [16] = test system: MOLT-4 leukemia
# [17] = test system: SR leukemia
# [18] = test system: ACHN renal
# [19] = test system: TK-10 renal
SMILES,growth [1],growth [2],growth [3],growth [4],growth [5],growth [6],growth [7],growth [8],growth [9],growth [10],growth [11],growth [12],growth [13],growth [14],growth [15],growth [16],growth [17],growth [18],growth [19]
CCOc1cccc(C2CC(=O)Nc3cc4c(cc32)OCO4)c1 (centres undefined),89.1%,104%,100%,85.1%,81.7%,90.9%,93.8%,99.9%,83.1%,83.8%,104%,68.6%,64%,66.5%,72.7%,78.2%,57.5%,–,–
CO[C@H]1CC(O[C@@H]2/C(C)=C/C[C@@H]3C[C@@H](C[C@]4(CC[C@H](C)[C@@H](C5CCCCC5)O4)O3)OC(=O)[C@@H]3C=C(C)/C(=N/O)[C@H]4OC/C(=C\C=C\[C@@H]2C)[C@]43O)O[C@@H](C)C1O (some centres undefined),-70.9% (active),-90.4% (active),-96.6% (active),-87.6% (active),-80.4% (active),-93.4% (active),-92.9% (active),-87.3% (active),-71.8% (active),-85.9% (active),-82.4% (active),-90.5% (active),-73.8% (active),-96.2% (active),-47.9% (active),-36.7% (active),–,-94.4% (active),–
Clc1ccc(CCC(Cn2ccnc2)Sc2c(Cl)cccc2Cl)cc1 (centres undefined),26.7%,92.5%,80.2%,57.2%,26.5%,55%,40.5%,102%,72.8%,52.2%,55.6%,30.5%,43.3%,73.7%,35.1%,34.6%,–,65.4%,52.4%
O=C1C2C3C=CC(O3)C2C(=O)N1Nc1ccccc1 (centres undefined),112%,93.3%,111%,109%,97.5%,100%,98%,105%,133%,101%,107%,101%,93.5%,68.1%,96.1%,101%,126%,103%,103%
S=C(c1ccccc1)N1CCN(c2cccc(Cl)c2)CC1,94.8%,110%,107%,99.6%,75.3%,91.1%,105%,121%,100%,99.5%,100%,93.2%,88.7%,64.6%,84.1%,85.2%,82.4%,104%,110%
CC[C@@H]1OC(=O)[C@H](C)[C@@H](O[C@H]2C[C@@](C)(OC)[C@@H](O)[C@H](C)O2)[C@H](C)[C@@H](O[C@@H]2O[C@H](C)C[C@H](N(C)C)[C@H]2O)[C@](C)(O)C[C@@H](C)[C@@H]2N[C@@H](COCCOC)O[C@H]([C@H]2C)[C@]1(C)O,103%,77.4%,104%,96.6%,111%,109%,94.8%,109%,121%,102%,98.9%,81.5%,96.6%,119%,82.4%,90.1%,–,–,119%
Cc1ccsc1/C=C/C1=NCCCN1C,99.3%,102%,104%,100%,90.5%,106%,95.6%,103%,92.6%,99.5%,95.3%,80%,97.1%,113%,81%,95%,–,101%,104%
O=C1CN(CO)C(=O)CN1CO,109%,94.2%,101%,100%,95.4%,98.3%,99.7%,112%,121%,114%,99.3%,87.7%,94.8%,94%,92.8%,105%,–,97.6%,124%
CCOc1cc(C(C)(C)C)ccc1C1=N[C@H](c2ccc(Cl)cc2)[C@H](c2ccc(Cl)cc2)N1C(=O)N1CCN(CC#Cc2cccc3c2CN([C@@H]2CCC(=O)NC2=O)C3=O)CC1,12.6%,23%,45%,65.8%,0.359% (active),24.3%,31.8%,53.4%,44.9%,48.4%,24.4%,5.26% (active),7.99% (active),14.1%,-4.36% (active),–,9.99% (active),23.6%,49%
N=c1ccn2c(n1)O[C@@H]1[C@@H](O)[C@H](CO)O[C@@H]12,54.2%,82.8%,64.8%,52.2%,57.9%,81.2%,67.9%,69.9%,82.7%,98.8%,54.3%,15.5%,55.3%,99.3%,31.5%,28.2%,–,11.8%,67.2%
N#Cc1c(N2CCOCC2)nc2sc3cc(Cl)ccc3n2c1=N,98.5%,63.7%,77.8%,96.6%,75.9%,89.4%,93%,103%,103%,91.1%,99.8%,63.3%,111%,121%,126%,109%,108%,98.3%,160%
CCCc1nn(C)c2c(=O)[nH]c(-c3cc(S(=O)(=O)N4CCN(C)CC4)ccc3OCC)nc12,99.1%,104%,103%,94.5%,91.1%,99.9%,93.9%,116%,96.6%,95.1%,102%,78.7%,80.2%,103%,108%,94.8%,–,92.8%,113%
CCCCc1nc(Cl)c(CO)n1Cc1ccc(-c2ccccc2-c2nn[nH]n2)cc1,108%,101%,110%,97.9%,93.2%,102%,100%,114%,125%,88.1%,99.3%,82.2%,90.5%,119%,113%,100%,–,107%,108%
CCCCCCCCCCC[C@@H](C[C@H]1OC(=O)[C@H]1CCCCCC)OC(=O)[C@@H](CC(C)C)NC=O,38.4%,82.4%,55.6%,63%,50.4%,77.3%,14.1%,111%,55.9%,95.6%,43.9%,19%,54.7%,84.5%,27.6%,13.1%,–,62.7%,94.7%
O=C(c1ccccc1)c1ccco1,103%,80.3%,93.1%,99.1%,95.4%,93%,89.8%,111%,104%,–,88.4%,88.7%,–,109%,93.3%,91.7%,106%,98.9%,96%
